# This is a sample that favours compounds with a hit; in the whole collection about 8.5% have one here.
# JMJD2E inh: qHTS Assay for Inhibitors of Human Jumonji Domain Containing 2E (JMJD2E) | Lysine-specific demethylase 4E (Homo sapiens), B2RXH2 | JMJD2E catalytic domain, FDH-coupled NADH fluorescence (FDH is formaldehyde dehydrogenase) | Potency, µM (highest dose often 57.1 µM), most hits filed as inhibitors | 230,000 tested, 1.6% active; active = well fitted inhibition curve with a large enough effect, not every such curve was filed as active; inconclusive = small, poorly fitted or top-dose-only effect, or another doubt; inactive = no such curve, though single readings can be large or run the other way; also: nearly all actives have a fitted effect of over 50% in size
# Target sequence (B2RXH2 1-337 limits assumed): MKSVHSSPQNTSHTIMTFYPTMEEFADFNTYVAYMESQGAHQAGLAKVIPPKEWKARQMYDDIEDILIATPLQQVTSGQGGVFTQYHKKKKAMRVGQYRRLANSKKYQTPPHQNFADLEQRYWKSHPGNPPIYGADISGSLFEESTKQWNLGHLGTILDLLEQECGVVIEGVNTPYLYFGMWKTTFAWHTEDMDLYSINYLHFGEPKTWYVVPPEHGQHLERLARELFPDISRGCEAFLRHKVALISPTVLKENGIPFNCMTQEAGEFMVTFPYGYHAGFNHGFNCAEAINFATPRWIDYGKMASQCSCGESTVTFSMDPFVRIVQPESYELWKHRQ
# ALDH1A1 inh: qHTS Assay for Inhibitors of Aldehyde Dehydrogenase 1 (ALDH1A1); Purified ALDH1A1, NADH fluorescence, propionaldehyde substrate; Aldehyde dehydrogenase 1A1 (Homo sapiens), P00352; AID 1030, 2008; Potency, µM (titrated, usually from 75.3 µM), usual class: inhibitors; 220,000 tested, 7.3% active; active = well fitted inhibition curve with a large enough effect, not every such curve was filed as active; inconclusive = small, poorly fitted or top-dose-only effect, or another doubt; inactive = no such curve, though single readings can be large or run the other way
# Sfp PPTase inh: qHTS Assay for Inhibitors of Bacillus subtilis Sfp phosphopantetheinyl transferase (PPTase). Potency, µM, hits mostly inhibitors. 310,000 tested, 3.5% active. AID 1490, 2009. Biochemical Sfp PPTase activity, qHTS;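 also: the enzyme is Sfp with the accession as filed and its product quenches rhodamine fluorescence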
#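 Sfp 15 nM + cpd, 15 min RT; start w/ rhodamine-CoA 5 uM, BHQ-2-YbbR 12.5 uM (final); 50 mM Hepes pH 7.6, 10 mM MgCl2, 0.01% NP-40, 0.01% BSA; read 525/598 nm at 0 and 30 min.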
# NPSR antag: qHTS Assay for Antagonists of the Neuropeptide S Receptor: cAMP Signal Transduction; CHO-NPSR cells, cAMP TR-FRET, antagonist mode; Q6W5P4; 220,000 tested, 1% active; Potency, µM (top dose mostly 38.3 µM), hits mostly inhibitors; also: nearly all actives have a fitted effect of over 50% in size
# Target sequence (Q6W5P4 whole entry, looked up): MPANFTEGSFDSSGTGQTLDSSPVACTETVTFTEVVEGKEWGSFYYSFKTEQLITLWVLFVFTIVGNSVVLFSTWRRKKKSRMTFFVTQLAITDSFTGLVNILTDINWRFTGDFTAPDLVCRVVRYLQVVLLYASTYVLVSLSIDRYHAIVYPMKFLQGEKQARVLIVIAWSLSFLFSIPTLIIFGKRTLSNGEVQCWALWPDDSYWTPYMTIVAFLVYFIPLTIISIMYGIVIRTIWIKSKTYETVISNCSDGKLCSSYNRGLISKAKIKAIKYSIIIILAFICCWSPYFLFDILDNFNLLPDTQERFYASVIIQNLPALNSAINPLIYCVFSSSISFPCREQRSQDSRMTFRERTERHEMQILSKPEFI
# Coupling enz: qHTS Assay for Inhibitors of Fructose-1,6-bisphosphate Aldolase from Giardia Lamblia: Coupling assay counterscreen | coupling enzyme system counterscreen, AmpLite Red fluorescence | activity change, negative = inhibition, % at 58.2 µM, hits read low | 290,000 tested, 0.67% active; in the data active = activity change below about -30%
#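 Coupling enzymes only (glyceraldehyde-3-phosphate) + compound, at 57.5 uM final, 10 min RT; add substrate/coupling/AmpLite Red mix, 20 min RT; fluorescence ex 525/em 598 nm. Actives flag coupling-system interference.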
# RGS12 GoLoco inh: qHTS Assay for Inhibitors of RGS12 GoLoco Motif Activity (Red Fluorophore); Guanine nucleotide-binding protein G(i) subunit alpha-1 (Homo sapiens), P63096; Gai1:RGS12 GoLoco peptide FP, rhodamine, 10 min; Potency, µM (series often up to 61.6 µM), hits mostly inhibitors; 230,000 tested, 0.44% active; AID 880, 2007; active = well fitted inhibition curve with a large enough effect, not every such curve was filed as active; inactive = no such curve, though single readings can be large or run the other way; also: nearly all actives have a fitted effect of over 30% in size
# A number is an active result; i = inactive; ? = inconclusive; nt = no result shown; ! = not confirmed by another sample; [ ] = another dose, or the depositor's remark. Unless noted, calls follow the shape of the dose curve; as a rule, active = well fitted curve in the direction sought with a large enough effect; inconclusive = small, poorly fitted or top-dose-only effect, or another doubt; inactive = no such curve, though single readings can be large; an effect the other way counts as inactive or inconclusive.
SMILES,JMJD2E inh,ALDH1A1 inh,Sfp PPTase inh,NPSR antag,Coupling enz,RGS12 GoLoco inh
CS(=O)(=O)c1ccc(C2=C(c3ccccc3)C(=O)OC2)cc1,i,2.82µM,i,nt,i,i
C/C(=N\NC(=O)COc1ccc(C)cc1Br)c1cc([N+](=O)[O-])cs1,i,i,i,i,i,i
c1cn2cc(-c3ccc4c(c3)OCO4)nc2s1,i,8.91µM,31.6µM,i,i,i
COc1ccc(-n2c(=S)[nH]c3cc(C(=O)NCc4ccco4)ccc3c2=O)cc1OC,i,0.112µM,i,i,i,i
CC(C)CC(=O)NC(=S)N1CCN(c2ccc([N+](=O)[O-])cc2Cl)CC1,i,?,i,i,i,i
O=C(CC1(O)C(=O)N(Cc2cccc3ccccc23)c2ccccc21)c1cccnc1 (stereo not given),i,0.112µM,i,i,i,i
N#Cc1cccc(-c2cc(NCc3cccs3)ncn2)c1,i,?,i,nt,i,i
Nc1nc2n(n1)C1(CCCCC1)C1=C(CCCC1)N2,i,?,i,i,i,i
CCCCn1c(SCC(=O)NC2CC2)nc2ccccc2c1=O,nt,nt,i,nt,nt,nt
CCOC(=O)CC1C(=O)NCCN1c1nc2c(C)cccn2c(=O)c1/C=C1\SC(=S)N(CC(C)C)C1=O (stereo not given),i,nt,i,10µM,i,i
CCOc1cc(/C=C2/NC(=O)N(Cc3ccccc3F)C2=O)ccc1O,?,8.91µM,i,i,i,i
C/C(=N\NC(=O)CNC(=O)c1ccccc1Br)c1ccco1,nt,nt,i,nt,i,nt
NS(=O)(=O)c1ccc(NC(=S)N2CCN(Cc3ccc4c(c3)OCO4)CC2)cc1,i,i,22.4µM,i,i,i
CCc1ccc(NS(=O)(=O)c2ccc(C)c(C(=O)N3CCOCC3)c2)cc1,nt,nt,i,nt,nt,nt
CCCOc1ccc(-c2c(C(=O)N/N=C(\C)c3ccncc3)nnn2-c2nonc2N)cc1,nt,nt,i,nt,nt,nt
Cc1ccc2cc(CN(CCN3CCOCC3)Cc3nnnn3Cc3ccco3)c(=O)[nH]c2c1C,i,5.01µM,i,i,i,i
CN(C)/C=C1\Cc2ccccc2C1=O,?,nt,i,i,i,i
COC(=O)NC(/C=C/c1ccccc1)[C@]1(C(C)=O)CCCC1=O (stereo not given in full),nt,i[13.5 µM],i,nt,i,nt
COc1ccc(CSC(=N)N)cc1[N+](=O)[O-],i,28µM,i,i,i,i
CN(Cc1ccccc1)C(=O)CCC1CCN(C(=O)c2ccccc2C(F)(F)F)CC1,nt,nt,i,nt,nt,nt
O=C(CCS(=O)(=O)c1ccc(Br)cc1)Nc1ccc2c(c1)OCO2,i,?,i,i,i,i
COc1cc(/C=N/NS(=O)(=O)c2ccc(C)c([N+](=O)[O-])c2)ccc1O,i,13µM,i,i,i,i
Cc1ccc(NC(=O)Cn2c(C)cc(C)c(C#N)c2=O)c(Cl)c1,?,i,i,i,i,i
COc1ccc(C(C)=O)cc1COC(=O)CCNS(=O)(=O)c1ccc(C(C)=O)cc1,nt,nt,i,nt,nt,nt
Cc1nnsc1C(=O)N1CCCC(N2CCN(c3ccc(F)cc3)CC2)C1 (stereo not given),nt,nt,i,nt,nt,nt
SMILES,JMJD2E inh,ALDH1A1 inh,Sfp PPTase inh,NPSR antag,Coupling enz,RGS12 GoLoco inh
COc1ccc(C(=O)N(C)Cc2ccccc2)cc1Br,i,i,i,i,i,i
CCN1/C(=C2\C(=O)N(C)C(=S)N2C)C=Cc2cc(OC)ccc21,?,?,50µM,i,i,i
Cn1c(N)c(C(=O)COC(=O)c2cccs2)c(=O)n(C)c1=O,i,14µM,i,i,i,i
Cn1c(=O)[nH]c(=O)c2c1nc([N+](=O)[O-])n2Cc1ccccc1,?,nt,i,i[7.67 µM],-45,i
CC1(C)CC(N=C2C([N+](=O)[O-])=CC=C3C2=NC2(CCCCC2)N3O)CC(C)(C)N1,?,nt,i,i,-38,i
CN(C)S(=O)(=O)c1ccc(NC(=O)CN2CCCc3ccccc32)cc1,i,18µM,i,i,i,i
COc1ccccc1N1CCN(C(=O)/C=C/c2ccco2)CC1,i,i,i,i,i,i
CCOC(=O)c1cc(C(=O)c2ccccc2O)cn2c(=O)c3c(C)c(C)sc3nc12,i,14µM,45µM,i,i,i
CCCOc1ccc(N2C(=O)CC(NCCc3ccc(S(N)(=O)=O)cc3)C2=O)cc1 (stereo not given),i,7.9µM,i,i,i,i
Cc1cc(/C=N\NC(=O)COc2cccc3cccnc23)c(C)n1-c1ccccc1,i,14.1µM,i,i,i,i
O=C(CN1C(=O)S/C(=C\c2ccccc2F)C1=O)NC1C=CS(=O)(=O)C1 (stereo not given),nt,nt,i,nt,i,nt
O=C(Cn1cc(C(F)(F)F)ccc1=O)N/N=C/c1ccccc1,i,i,i,i,i,i
CCCCc1nc2c(c3c1CC(C)OC3)CN(CCC(C)C)CC2 (stereo not given),nt,i[13.5 µM],i,nt,i,nt
Nc1nnc(-c2ccco2)s1,i,?,5µM,i,i,i
CCN1CCN(C(=O)c2ccc3c(=O)n(CCc4ccccc4)c(=O)[nH]c3c2)CC1,nt,nt,i,nt,i,nt
Cc1ccc(NC(=O)C2C3C=CC(O3)C2C(=O)O)c(C)c1 (stereo not given),nt,nt,i,nt,i,nt
COCc1cc(C)nc(OCC(=O)N/N=C/c2ccc(C)o2)c1C#N,?,?,4µM,i,i,i
O=C(CSc1ccc2nnc(-c3ccccn3)n2n1)Nc1ccccc1F,nt,nt,i,nt,nt,nt
C=CCn1c(N2CCN(c3ccc(OC)cc3)CC2)nc2c1c(=O)[nH]c(=O)n2C,i,?,i,i,i,i
O=C(CN1C(=O)COc2ccccc21)NCCCN1CCc2ccccc2C1,i,i,20µM,i,i,i
Cc1ccc(-c2nc3ccccc3[nH]2)cc1NC(=S)NC(=O)c1ccccc1Br,i,28µM,i,?,i,i
c1cc2c(cc1-c1csc(NNC3=NCCCCC3)n1)OCCO2,?,20µM,i,i,i,i
COc1ccc(C)c2sc(NNC(=O)COc3ccccc3)nc12,i,i,56µM,i,i,i
COc1ccc(S(=O)(=O)N2CCOCC2)cc1NC(=O)CCc1nc2ccccc2c(=O)[nH]1,nt,nt,i,nt,nt,nt
COc1ccc(C(C)=O)cc1COC(=O)c1cc(C)nc2ccccc12,?,8.9µM,i,i,i,i
Cc1nc(N2CCOCC2)c2nc(-c3ccccc3)n(CCCN3CCOCC3)c2n1,?,?,i,nt,i,i
Cn1c(-c2cccc(Br)c2)cnc1NCc1cccnc1,?,11.2µM,?,i,i,i
Cc1c(C)n(C)c2ccc(C(=O)Nc3cccc4ccccc34)cc12,?,?,i,i,i,i
CCOC(=O)C1CCN(c2nc(N)c3c(N)nc(SCC(=O)O)cc3c2C#N)CC1,?,?,6.3µM,i,-32,i

# Compound activity as filed in PubChem BioAssay.
